Data from paper PMC4552634, “A New Set of Chemical Starting Points with Plasmodium falciparum Transmission-Blocking Potential for Antimalarial Drug Discovery” (PLoS ONE, 2015).
Among all 13,000 compounds or so, about 3,200 (25%) showed an effect of 50% or more. This is one part of the list.

Test system: P. falciparum stage V gametocytes
Parameters: BacTiter-Glo ATP luminescence viability of purified stage V gametocytes in 384-well plates, per cent inhibition versus DMSO
Settings: 48 h, 5 µM; inhibitor

| SMILES | % Inhibition |
| --- | --- |
| CC(C)Cn1c(Sc2ccc(C#N)c([N+](=O)[O-])c2)nnc1-c1ccccc1 [TCMDC-141918] | 17.88% |
| COCCn1c(Sc2ccc(C#N)c([N+](=O)[O-])c2)nnc1-c1ccc(N(C)C)cc1 [TCMDC-135613] | 43.33% |
| COc1ccc(NC(=O)[C@H](Cc2ccccc2)Nc2cc(C)nc(NCCN3CCCC3)n2)cc1 [TCMDC-134924] | 85.56% |
| O=C(Cc1cccc(Cl)c1)Nc1cccc(-c2c[nH]c3nc(Nc4ccccc4)ncc23)c1 [TCMDC-134679] | 29.34% |
| CNc1ccc(CNCc2ccc(-c3ccc(-c4nc5cccc(C)c5[nH]4)cc3)cc2)cc1.O=C(O)C(F)(F)F [TCMDC-132984] | 83.67% |
| CC(C)Cn1cc(C2CCN(CCN3CCC(CNC(=O)c4ccc(NC(=O)c5cc(Cl)cc(Cl)c5)cc4)CC3)CC2)c2ccccc21 [TCMDC-138868] | 108.5% |
| COc1ccc(-c2cc(C(=O)N[C@@H](CC3CCCCC3)C(=O)NCCN3CCCC3)ccc2O)cc1 [TCMDC-140802] | 56.09% |
| CCCCOc1ccc(N2C(N)=NC(N)=NC2(C)C)cc1 [TCMDC-124279] | -11.62% |
| COC(=O)c1cccc(CNCc2cccc(-c3cccc(-c4nc5cc(C(F)(F)F)ccc5[nH]4)c3)c2)c1.O=C(O)C(F)(F)F [TCMDC-132949] | 2.495% |
| CN1CCC(NCc2ccc(-c3cccc(S(=O)(=O)NCCc4ccccn4)c3)cc2)CC1 [TCMDC-132239] | 62.99% |
| COc1ccc2ncc(F)c(CCN3CC[C@H](NC(=O)c4ccc5c(n4)NC(=O)CS5)[C@H](O)C3)c2n1 [TCMDC-135907] | -25.82% |
| CC(C)CNCc1ccc(-c2cccc(-c3nc4ccccc4[nH]3)c2)cc1 [TCMDC-132547] | 59.79% |
| CC(C)(C)c1ccc(CN2CCC(CNC(=O)c3cc(-c4ccccc4F)cs3)C2)cc1 (stereo not drawn) [TCMDC-134443] | 104.8% |
| O=[N+]([O-])c1cccc(NC(=S)N2CCCN(Cc3ccc(Cl)cc3Cl)CC2)c1 [TCMDC-141017] | 68.72% |
| CC1CN(c2cnn(C/C=C/c3ccc(NC(=O)c4ccc(Cl)cc4)cc3)c(=O)c2Cl)CC(C)N1 (stereo not drawn) [TCMDC-132469] | 77.2% |
| CCOC(=O)c1ccc(NC(=O)NCCCC2CCCN(CCCCCNC(=O)/C=C/c3ccc(Cl)c(Cl)c3)C2)cc1 (centres unmarked) [TCMDC-139516] | 55.81% |
| Fc1ccc(CN2CCN(c3ncnc4cc(-c5ccccc5)sc34)CC2)cc1 [TCMDC-132385] | -47.67% |
| Cc1cccc2nc(-c3ccc(-c4ccc(CNCC5CCCO5)cc4)cc3)[nH]c12.O=C(O)C(F)(F)F (centres unmarked) [TCMDC-133093] | -8.859% |
| CN(CCCc1c[nH]c2ccccc12)CCC1CCC(NC(=O)/C=C/c2ccc(Cl)c(Cl)c2)CC1 (centres unmarked) [TCMDC-139449] | -10.77% |
| CN1CCN(CCCN(Cc2csc(-c3ccc(CNCc4ccccc4)cc3)n2)C(=O)Nc2cc(Cl)cc(Cl)c2)CC1 [TCMDC-141795] | 32.67% |
| COc1cc2c(Nc3ccc(Br)cc3F)ncnc2cc1OCC1CCN(C)CC1 [TCMDC-123476] | 19.55% |
| CC1CCCCN1CCCNc1ncc2c(-c3ccc(NC(=O)Nc4cc(C(F)(F)F)ccc4F)c(F)c3)nn(C)c2n1 (centres unmarked) [TCMDC-141608] | 97.41% |
| O=C(Nc1cc(Oc2ccc(O)cc2)cc([N+](=O)[O-])c1)c1cc(-c2ccc(F)cc2)no1 [TCMDC-125444] | -44.25% |
| O=C(NCc1ccc(Cl)cc1)c1ccc(CN2CCCN(CC3CCCCC3)CC2)cc1 [TCMDC-136441] | -2.203% |
| Cc1cc(NC(=O)c2ccco2)ccc1OC1CCN(Cc2ccc(F)cc2)C1 (centres unmarked) [TCMDC-133760] | 22.57% |

| SMILES | % Inhibition |
| --- | --- |
| COc1cccc(Nc2nc(C)cc(NC3CCCC3)n2)c1 [TCMDC-133464] | 31.06% |
| C=C[C@H]1CN(CCCCCCC)CC[C@H]1CCNc1ccnc2ccc(OC)cc12 [TCMDC-139204] | 104.6% |
| Cc1noc(C)c1CN1Cc2ccccc2OC2(CCN(Cc3c[nH]c4cnccc34)CC2)C1 [TCMDC-133381] | 19.56% |
| O=C1C2=C(Nc3ccccc3SC2c2ccccc2)c2ccccc21 (stereo not drawn) [TCMDC-123496] | 22.47% |
| CC(C)CCNC(=O)C1Cc2c([nH]c3ccc(Br)cc23)C2(CCN(Cc3ccccc3)CC2)N1 (centres unmarked) [TCMDC-141178] | 102.8% |
| Cc1cccc2nc(-c3ccc(-c4cccc(CN5CCCCC5)c4)s3)[nH]c12.O=C(O)C(F)(F)F [TCMDC-133911] | -13.55% |
| CCC1N=C(N)N=C(N)N1OCCCOc1c(Cl)cc(Cl)cc1Cl (centres unmarked) [TCMDC-131697] | 23.8% |
| COc1cccc(-c2ccc(C(=O)NCC3CCCN(Cc4cccc(C(F)(F)F)c4)C3)s2)c1 (centres unmarked) [TCMDC-134361] | 72.66% |
| Oc1ccccc1CNCC(O)c1cccc(C(F)(F)F)c1 (centres unmarked) [TCMDC-140303] | 18.18% |
| Fc1cccc(COc2ccc(Nc3ncnc4sc(C#C[C@H]5CCCN5)cc34)cc2F)c1 [TCMDC-134429] | -0.575% |
| CN(C)Cc1cccc(-c2cc3c(-c4cnn(C)c4)c(Cl)cnc3[nH]2)c1 [TCMDC-134147] | -89.46% |
| CC(C)CCCC(C)(C)NC[C@@H](O)[C@H](Cc1ccccc1)NC(=O)c1cccc(OCC2CC2)c1 [TCMDC-136556] | 100.1% |
| CCCCCCc1cc(O)c2c3c(c(=O)oc2c1)CCN(C)C3 [TCMDC-124193] | 9.848% |
| CC1(C)CCCN(Cc2c(O)ccc3c(=O)c(-c4nc5ccccc5s4)c(N)oc23)C1 [TCMDC-124009] | -3.964% |
| CCCc1cn2c3c(cc(C(=O)N[C@@H](Cc4ccccc4)[C@H](O)CNC4CCOCC4)cc13)N(C)S(=O)(=O)CC2 [TCMDC-135772] | 9.174% |
| CCCc1ccc(Cc2cnc3nc(N)nc(N)c3c2C)cc1 [TCMDC-138046] | 5.48% |
| O=C(NCC1CCN(C/C=C/c2ccccc2)CC1)Nc1ccc(Oc2ccccc2)cc1 [TCMDC-139153] | 95.36% |
| CCCCCc1cc(O)c2c(c1)OC(C)(C)CC2C1=CCN(Cc2cnc3ccccc3c2)CC1 (centres unmarked) [TCMDC-131418] | -11.08% |
| O=C(Nc1cccc(N2CCC(NCc3cccnc3)CC2)c1)c1cccc(C(F)(F)F)c1 [TCMDC-124649] | -0.3933% |
| CC(C)(C)c1ccc(CNC(=O)c2ccc(CNC3CCC(N)CC3)s2)cc1 (stereo not drawn) [TCMDC-140777] | 101.7% |
| Cc1cccc(C(=O)NC(NC(=S)Nc2cc(Cl)ccc2Cl)C(Cl)(Cl)Cl)c1 (centres unmarked) [TCMDC-124254] | -20.87% |
| CCN(CC)c1ccc2nc(N)nc(N)c2c1Cl [TCMDC-137857] | -7.537% |
| CN1CC=C(c2c[nH]c3ccc(C(=O)c4nccs4)cc23)CC1 [TCMDC-137277] | 17.28% |
| Cc1cc(NC(=O)Nc2ccc(I)c(OCCN(C)C)c2)ccc1Br [TCMDC-139108] | -4.695% |
| COc1cc2nc(N3CCC(CCCC4CCNCC4)CC3)nc(NCc3ccccn3)c2cc1OC [TCMDC-138494] | 104% |

| SMILES | % Inhibition |
| --- | --- |
| CN1CCCCC1CCc1cc(C(=O)Nc2ccc(-c3ccc(O)cc3)cc2)ccc1O (centres unmarked) [TCMDC-132103] | -69.36% |
| O=C(Nc1ccc(C(F)(F)F)cc1)c1cccc(S(=O)(=O)NC2CCN(CC3CCCCC3)CC2)c1 [TCMDC-133671] | 8.091% |
| CC(C)(C)c1ccc(CNCC(C)(C)c2nc(-c3ccc(Cl)c(O)c3)c(-c3ccnc(N)n3)[nH]2)cc1 [TCMDC-141165] | 3.988% |
| CCN(CC)CCN1C(=O)c2oc3ccc(Cl)cc3c(=O)c2C1c1ccc(SC)cc1 (centres unmarked) [TCMDC-124623] | 3.621% |
| O=C(O)C(F)(F)F.c1cncc(CCNCc2ccc(-c3ccc(-c4nc5ccccc5[nH]4)s3)cc2)c1 [TCMDC-132876] | -17.55% |
| O=C(CSc1nn(-c2ccccc2)c(=S)s1)c1c[nH]c2ccccc12 [TCMDC-124894] | 95.1% |
| CN1CCN(c2ccnc3ccc(NC(=O)Cc4cccc(Cl)c4Cl)cc23)CC1 [TCMDC-139274] | -28.12% |
| Cc1ccc2sc(N3CCN(C(=O)c4ccc([N+](=O)[O-])o4)CC3)nc2c1C [TCMDC-124314] | 93.58% |
| O=C(CCNc1ccnc(NCCc2ccccc2)n1)Nc1ccccc1 [TCMDC-134809] | 42.97% |
| Cc1cccc2nc(-c3ccc(-c4ccc(CN5CCC(C(N)=O)CC5)cc4)cc3)[nH]c12.O=C(O)C(F)(F)F [TCMDC-132688] | 10.12% |
| S=C(NN=Cc1ccccn1)Nc1ccc(Cl)c(Cl)c1 [TCMDC-125522] | 102.5% |
| COc1ccc(CN(C)CCCOc2ccc(NC(=O)C=Cc3ccc(C(C)(C)C)cc3)cc2)cc1OC [TCMDC-138277] | -85.5% |
| CN(C)CCOc1cccc(NC(=O)Nc2ccc(-c3ccccc3)cc2)c1 [TCMDC-139537] | 22.41% |
| C[C@@H](CC1CCCCC1)OC(=O)N(C)[C@@H]1CCN(C#N)C1 [TCMDC-138502] | 39.73% |
| Cc1ccc(C)c(S(=O)(=O)NCC2CCN(Cc3ccc(O)cc3)CC2)c1 [TCMDC-141802] | 45.59% |
| O=C(/C=C/c1ccc(Cl)c(Cl)c1)N1CCC(NCc2c[nH]c3ccccc23)CC1 [TCMDC-134197] | -0.4755% |
| Cc1cccc2[nH]c(-c3cccc(-c4ccc(NC(=O)Nc5ccsc5)cc4)c3)nc12 [TCMDC-133211] | 22.09% |
| Cc1nc2nc(N)nc(N)c2c(C)c1Cc1ccc(Cl)cc1 [TCMDC-137659] | 18.29% |
| CC(=O)N(C)c1cccc(CNc2cc(C)nc(Nc3ccc(C)cc3)n2)c1 [TCMDC-134005] | 7.958% |
| CN1CCN(CCCCCCNc2c3ccccc3nc3ccccc23)CC1 [TCMDC-137542] | 98.34% |
| O=C(Nc1ccc(-c2cccc(-c3nc4ccc(F)cc4[nH]3)c2)cc1)c1cnn2cccnc12 [TCMDC-136864] | -12.66% |
| O=C(Cc1cccc(O)c1)NCC(Cc1ccc(O)cc1)c1ccccc1 (centres unmarked) [TCMDC-138482] | 7.528% |
| O=C(Nc1ccc(-c2ccccc2)cc1)Nc1cccc(OCCN2CCCC2)c1 [TCMDC-139541] | -48.88% |
| CCCN1CCN(CCCCNc2c3ccccc3nc3ccccc23)CC1 [TCMDC-137576] | 93% |
